Source: PubChem BioAssay AID488969 (Vanderbilt High Throughput Screening Facility, 2010)
Over roughly 110,000 compounds, “z-score” has its median near -0.1; the highest 2% begin near 2. Many of the other results were omitted from the sample, so the highest values are more common in it than they were. Calls of active or inactive are those of the source.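 The calls were made as follows: active = z-score in the third read window above 3 or below -3; inactive = the rest.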

target: Metabotropic glutamate receptor 8 (Rattus norvegicus) (UniProt P70579); test: mGluR8 Gi/Go-coupled signaling modulation – cell-based, rat, thallium flux, HTS, primary screen (AID 488969); settings: HEK293 rat mGluR8, GIRK (G protein-gated inwardly rectifying potassium channel) thallium flux, FluoZin2; at 10 µM; stronger effect = higher value; submaximal glutamate (EC20) added with thallium
Sequence (P70579 whole entry, looked up): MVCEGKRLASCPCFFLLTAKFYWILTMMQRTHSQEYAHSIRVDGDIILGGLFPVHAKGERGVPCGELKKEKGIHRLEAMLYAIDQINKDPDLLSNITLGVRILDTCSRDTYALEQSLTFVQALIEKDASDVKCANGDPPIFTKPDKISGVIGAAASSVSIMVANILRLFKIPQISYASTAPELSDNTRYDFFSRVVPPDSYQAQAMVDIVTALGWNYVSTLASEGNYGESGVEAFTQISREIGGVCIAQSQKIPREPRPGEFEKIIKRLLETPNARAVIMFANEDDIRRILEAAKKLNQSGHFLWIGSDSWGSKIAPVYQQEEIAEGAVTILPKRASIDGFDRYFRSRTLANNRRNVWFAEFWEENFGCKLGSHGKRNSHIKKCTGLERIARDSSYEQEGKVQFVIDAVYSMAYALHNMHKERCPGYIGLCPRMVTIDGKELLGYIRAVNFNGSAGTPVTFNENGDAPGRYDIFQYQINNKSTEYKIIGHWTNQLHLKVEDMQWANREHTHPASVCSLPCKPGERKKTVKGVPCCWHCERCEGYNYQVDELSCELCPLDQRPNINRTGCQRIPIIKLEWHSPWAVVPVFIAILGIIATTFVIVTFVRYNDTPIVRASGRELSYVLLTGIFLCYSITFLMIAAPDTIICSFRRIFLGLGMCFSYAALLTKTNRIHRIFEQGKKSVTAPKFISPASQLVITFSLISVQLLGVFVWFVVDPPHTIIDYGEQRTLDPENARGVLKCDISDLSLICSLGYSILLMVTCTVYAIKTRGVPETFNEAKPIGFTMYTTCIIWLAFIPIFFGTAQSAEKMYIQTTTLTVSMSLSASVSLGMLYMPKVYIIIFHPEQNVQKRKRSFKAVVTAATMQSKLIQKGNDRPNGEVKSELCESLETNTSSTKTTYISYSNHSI

Structure (SMILES) | z-score
Cc1ccc(Oc2cc([N+](=O)[O-])cc3c2C(=O)Nc2ccccc2O3)cc1 | -0.0885
CCOc1cc2[nH]c(=O)n(CCCCC(=O)N3CCCCCC3)c(=O)c2cc1OCC | 2.21
COc1ccc(C(=O)NNC(=S)NC(=O)c2ccco2)cc1 | 2.99
Cc1c(Cl)cccc1NC(=S)NCc1cccn1C | 0.262
CC(C)Cn1c(N)c(C(=O)CSc2nnnn2C)c(=O)n(C)c1=O | -0.302
COC(=O)c1ccc2c(=O)n(CCO)c(=S)[nH]c2c1 | 0.000255
O=C(Cc1ccccc1)N1CCN(C(=O)c2ccco2)CC1 | -0.0691
CCCNC(=O)Cc1ccsc1 | 0.11
CCSc1nnc(NC(=O)C(Cc2ccccc2)n2cccc2)s1 (centres undefined) | 4.24 (active)
CC(=O)c1c(N2CCN(C)CC2)[nH]c(-c2ccccc2)nc1=S | 0.167
CC(C)OC(=O)c1cccnc1N1CCN(c2ccc(F)cc2)CC1 | -0.216
O=C1Cc2ccccc2Sc2ccc(Cl)cc21 | -0.097
O=C(COC(=O)C1=Cc2ccccc2OC1)NC1CCCC1 | -0.184
O=C(NC(=S)N1CCCc2ccccc21)c1ccc([N+](=O)[O-])cc1 | 14.7 (active)
O=C(CC(O)(C(F)(F)F)C(F)(F)F)Nc1ccc(Cl)c(Cl)c1 | 6.91 (active)
CCc1cccc(OCC(=O)Nc2ccc(S(=O)(=O)Nc3onc(C)c3C)cc2)c1 | -0.0589
CC(C)c1nc2ccccn2c1NC1CCCCC1 | 0.45
O=C(Nc1ccc2c(c1)OCO2)N1CCN(c2ccccc2Cl)CC1 | -0.291
CCCCN1CCc2[nH]c(=S)[nH]c(=O)c2C1 | -0.178
COc1cc(/C=N/NC(=O)c2sc(N)c(C#N)c2C)cc(Br)c1O | -0.544

Structure (SMILES) | z-score
CNc1ccc(Br)cc(C(=O)/C=C/c2ccc3c(c2)OCO3)c1=O | 0.111
CCNC(=S)N/N=C/c1c(Cl)cccc1Cl | 5.15 (active)
Cn1c(=O)c(NCCc2ccccc2)c2c3c(cccc31)C(=O)c1ccccc1-2 | 1.94
Cc1cccc2cc(C(c3nnnn3C(C)(C)C)N3CCN(C(=O)c4ccco4)CC3)c(=O)[nH]c12 (centres undefined) | 0.516
Cc1cc(NC(=O)/C=C/c2ccccc2Cl)n(-c2nc3ccccc3[nH]2)n1 | 0.0437
C=CCNC(=S)Nc1sc2c(c1C(=O)OCC)CCN(C(=O)OCC)C2 | 0.145
Fc1ccc(/C=C2\CCCC3=C2NC(=S)NC3c2ccc(F)cc2)cc1 (centres undefined) | -0.0195
Cc1ccc(S(=O)(=O)NCCc2ccncc2)cc1 | -0.472
Cc1ccc(CNC(=O)C(Cc2ccccc2)NS(=O)(=O)c2cccs2)cc1 (centres undefined) | -0.105
COc1ccc(OC)c(C(=O)c2ccc(C(=O)Nc3cccc4ccccc34)cc2)c1 | 0.682
O=c1[nH]cnc2sc3c(c12)CCN(Cc1ccccc1)C3 | 0.233
Cc1ccc(S(=O)(=O)N2CCOCC2)c2nsnc12 | -0.358
CC(=O)c1ccc(NC2OC(C)C(O)C(O)C2O)cc1 (centres undefined) | 0.292
CCCS(=O)(=O)N1CCCC(C(=O)NC2CCCCC2)C1 (centres undefined) | 0.0604
O=C(NCc1nc2ccccc2[nH]1)c1cccc(S(=O)(=O)N2CCOCC2)c1 | 0.567
Cc1ccc(NS(=O)(=O)c2cccc(C(=O)N/N=C/c3c(C)nn(-c4ccccc4)c3N3CCCC3)c2)c(C)c1 | -0.38
CCc1cccc(C)c1NC(=O)CCCC(=O)O | 0.0858
O=c1cc(NCc2ccco2)c2ccccc2o1 | -0.304
O=C(O)CCc1ccc(S(=O)(=O)N2CCOCC2)cc1 | 0.0366
CCN(CC)C(=O)COc1ccc2oc(C)c(C(=O)OC(C)C)c2c1 | -0.537

Structure (SMILES) | z-score
O=C(NCCN1CCOCC1)C1CCC(=O)N1Cc1ccc(F)cc1 (centres undefined) | 0.194
O=C(O/N=C\c1ccc(N2CCCCC2)c([N+](=O)[O-])c1)c1cccc(C(F)(F)F)c1 | 0.31
O=C(COc1ccccc1)NC1=NCCS1 | -0.0489
CCc1ccc(-c2nc(CN3CCC(C(=O)N4CCN(c5ccccc5)CC4)CC3)c(C)o2)cc1 | 2.2
CCOc1ccc2nc(NC(=S)N(C)C)sc2c1 | -0.436
Cn1c(-c2cc3c(C(F)(F)F)nn(C)c3s2)n[nH]c1=S | -0.114
CCOC(=O)C1CCN(C(=O)C23CC4CC(CC(C4)C2)C3)CC1 | 0.212
COc1cccc(N(CC(=O)Nc2cccc(C(C)=O)c2)S(C)(=O)=O)c1 | 4.2 (active)
COC(=O)c1c(NC(C)=O)sc2c1CCCC2 | -0.117
CCCC(=O)Nc1cc(-c2nnc(OC)c3ccccc23)ccc1N1CCCCC1 | -0.148
COc1ccc(-c2ccc(CCC(=O)O)n2C(C)C)cc1 | -0.109
CCCNC(=O)Cn1cnc2sc(C(=O)N3CCN(c4ccc(F)cc4)CC3)c(C)c2c1=O | -0.159
Cc1cc([N+](=O)[O-])c2[nH]c(C(=O)N/N=C/c3ccccc3C(=O)O)c(-c3ccccc3)c2c1 | -0.455
CCN(CC(O)COc1ccc(OCC(O)CN(CC)C2CCCCC2)cc1)C1CCCCC1 (centres undefined) | 2.32
COc1ccc(-c2nnc(SCC(=O)N3CCCC3)o2)cc1OC | 0.322
CCOc1ccc(-n2c(SCc3nc(-c4cccs4)no3)nnc2-c2ccncc2)cc1 | 7.31 (active)
Cc1ccccc1C(=NCCCN(C)C)c1ccccc1C | 0.825
COc1ccc(OCc2nc3ccc(S(=O)(=O)Nc4ccccc4Cl)cc3[nH]2)cc1 | -0.822
CC12CCC(C(=O)N(CSC(=S)N/N=C\c3ccccc3Cl)C1=O)C2(C)C (centres undefined) | 16.2 (active)
